The campaign covered roughly 310,000 compounds. About 14,000 (4.5%) showed an effect of 50% or more. Effects have a minus sign here. For the sample, strong results were picked, then their nearest neighbours and some compounds at random.
biological target: human ether-à-go-go-related gene (hERG) potassium channel (human, UniProt Q12809); test: primary screen, population patch clamp on CHO cells stably expressing hERG; higher = less effect of the substance
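Further: peak tail current of the secondary pulse compared with the same well before compound.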

human ether-à-go-go-related gene (hERG) potassium channel, sequence (Q12809 whole entry, looked up): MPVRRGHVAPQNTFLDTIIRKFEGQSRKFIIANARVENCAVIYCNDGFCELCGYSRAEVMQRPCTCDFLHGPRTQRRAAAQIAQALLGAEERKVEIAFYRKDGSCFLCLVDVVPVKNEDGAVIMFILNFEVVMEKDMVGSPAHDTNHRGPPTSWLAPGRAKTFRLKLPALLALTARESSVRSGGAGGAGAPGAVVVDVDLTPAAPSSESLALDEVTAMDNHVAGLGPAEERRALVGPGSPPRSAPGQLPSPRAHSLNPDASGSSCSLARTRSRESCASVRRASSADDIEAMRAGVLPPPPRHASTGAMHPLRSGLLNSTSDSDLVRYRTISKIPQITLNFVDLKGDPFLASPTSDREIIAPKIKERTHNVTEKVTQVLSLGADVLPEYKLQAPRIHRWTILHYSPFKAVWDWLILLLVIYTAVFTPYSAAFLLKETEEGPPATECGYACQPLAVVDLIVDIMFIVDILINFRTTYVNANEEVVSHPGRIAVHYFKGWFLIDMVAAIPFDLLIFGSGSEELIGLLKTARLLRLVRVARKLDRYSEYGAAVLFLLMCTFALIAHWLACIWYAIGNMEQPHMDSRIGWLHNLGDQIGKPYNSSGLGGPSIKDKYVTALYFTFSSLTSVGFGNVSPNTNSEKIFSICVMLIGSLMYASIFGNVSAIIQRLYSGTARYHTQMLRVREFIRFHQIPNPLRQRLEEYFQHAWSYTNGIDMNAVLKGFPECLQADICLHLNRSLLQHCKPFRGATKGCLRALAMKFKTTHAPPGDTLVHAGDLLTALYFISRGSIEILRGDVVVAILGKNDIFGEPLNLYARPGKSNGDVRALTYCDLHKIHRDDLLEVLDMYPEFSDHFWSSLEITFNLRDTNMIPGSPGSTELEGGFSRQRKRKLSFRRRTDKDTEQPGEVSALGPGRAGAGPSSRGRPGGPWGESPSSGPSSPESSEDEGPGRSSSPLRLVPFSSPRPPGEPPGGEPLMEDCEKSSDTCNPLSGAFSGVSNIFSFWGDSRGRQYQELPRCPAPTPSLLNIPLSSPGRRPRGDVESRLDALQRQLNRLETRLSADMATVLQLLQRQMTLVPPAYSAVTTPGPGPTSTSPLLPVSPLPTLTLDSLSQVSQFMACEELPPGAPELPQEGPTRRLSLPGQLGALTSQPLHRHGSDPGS

Row | SMILES | hERG current change (%, negative = inhibition) at 10uM [%]
1 | Cc1cc2[nH]c3c(c[n+](C)c4ccccc34)c2cc1C.[I-] | -77.8
2 | COc1ccc(N(CC(=O)Nc2cc(OC)c(OC)cc2C(=O)O)S(=O)(=O)c2c(C)noc2C)cc1 | 15.9
3 | COc1ccc(C(=O)NCCN2CCN(C(=O)c3ccc(OC)c(OC)c3)CC2)cc1OC | 14.5
4 | COC(=O)c1ccc(C)c(NC(=O)C(CCSC)NC(=O)c2cc(OC)c(OC)c(OC)c2)c1 (stereo not shown) | 13.6
5 | COc1cccc(C(=O)COc2ccc3c(C)cc(=O)oc3c2)c1 | -70.8
6 | Cc1cc(Nc2cccc([N+](=O)[O-])c2)c2ccccc2n1 | -76.9
7 | Cc1c(C)c2ccc(O[C@@H]3O[C@H](CO)[C@@H](O)[C@H](O)[C@H]3O)c(C)c2oc1=O | 11.7
8 | O=C(C1CCC1)N1CCN(c2ccnc3cc(Cl)ccc23)CC1 | -71.4
9 | Cc1ccc2c(c1)[C@@H]1CN(C)CC[C@@H]1N2S(=O)(=O)c1ccc(F)cc1.Cl | -29.1
10 | O=c1c2cc(NC(=S)NCc3cccnc3)ccc2nc2n1CCCCC2 | -10.1
11 | O=C(COC(=O)c1ccc2c(c1)OCCO2)NCCC1=CCCCC1 | -10.8
12 | CC(C)NCc1cc(Br)ccc1OCc1ccccc1.Cl | -61.8
13 | O=C(c1cc(F)ccc1F)C1CCCN(Cc2cc(Cl)ccc2O)C1 (stereo not shown) | 0.916
14 | CC(=O)N1c2ccc([N+](=O)[O-])cc2NC(=O)CC1C (stereo not shown) | 22.2
15 | Cn1c(=O)c(=O)n(C)c2cc(S(=O)(=O)N3CC(=O)N(CCc4ccccc4)C(=O)C3)ccc21 | 19.4
16 | Cc1ncccc1C(=O)N1CCCC(C(=O)c2ccc3c4c(cccc24)CC3)C1 (stereo not shown) | -13.2
17 | Cc1ccc(C(=O)NCC(=O)O)o1 | -5.14
18 | S=C(NCc1cccs1)Nc1ccccc1Cl | 9.58
19 | COc1cccc(CCN2C(=O)C(=O)N([C@@H](CNCc3ccccc3)Cc3ccccc3F)C[C@@H]2C(C)(C)C)c1 | -48.5
20 | CCCN1CCC(N2CCN(c3cccc(C(F)(F)F)c3)CC2)CC1 | -75.3
21 | Cc1ccc2nc(C)c(C)nc2c1N | 8.1
22 | CCOc1cccc(CN2CCCC(C(=O)Nc3ccc(-c4ccn[nH]4)cc3)C2)c1O (stereo not shown) | -29.5

Row | SMILES | hERG current change (%, negative = inhibition) at 10uM [%]
23 | CCCn1c(=N)c(C(=O)NCc2ccc3c(c2)OCO3)cc2c(=O)n3cccc(C)c3nc21 | -76.5
24 | COc1ccc(CCNc2ccc(C(CC(N)=O)NC(=O)Cc3cccc4ccccc34)cc2[N+](=O)[O-])cc1 (stereo not shown) | 4.29
25 | CCOc1cccc2sc(N(CCCN(C)C)C(=O)c3ccc(S(=O)(=O)N(C)CC4CCCO4)cc3)nc12.Cl (stereo not shown) | -77.4
26 | CCOc1ccc(CN2CCN(Cc3ccc(C)o3)CC2CCO)cc1 (stereo not shown) | -104
27 | CCOc1ccc2nc(SCC(=O)NCc3ccco3)sc2c1 | -29.8
28 | C=CCNC(=O)c1c2c(nc3ccccc13)-c1ccccc1CC2 | -46.4
29 | O=C1c2ccccc2C(=O)N1CCCCN(C(=O)c1ccc(Cl)s1)c1ccc(Cl)cc1 | 8.41
30 | COc1cc(/C=C/C(=O)Nc2nnc(CC(C)C)s2)cc(OC)c1OC | -27.8
31 | C=CCn1c(O)c(N=NC(=O)c2cccnc2)c2cc(Br)ccc21 | -16.1
32 | CN(Cc1nc2ccccc2[nH]1)C(=O)C1CCC(=O)N(CCc2cccc(F)c2)C1 (stereo not shown) | 4.23
33 | COc1ccccc1OCC(=O)Nc1ncc(C)s1 | -6.77
34 | Cl.Cn1c2c(c3ccccc31)CCN1CCC[C@]21c1ccccc1 | -60.7
35 | CCOc1ccc(CC(=NCCc2ccccc2)C2=C(O)CC(C)(C)CC2=O)cc1OCC | -21.3
36 | CC(NC(=O)CN1CCN(c2ccc(Cl)cc2)CC1)c1ccccc1 (stereo not shown) | -42.7
37 | COc1cc(C(=O)NCc2ccc(S(N)(=O)=O)cc2)ccc1OCC(=O)Nc1cccc(C(F)(F)F)c1 | 15.5
38 | Clc1ccccc1OCCCCN1CCNCC1.O=C(O)C(=O)O | 12.7
39 | Cc1cc(C)cc(NC(=S)N2CCN(c3ccc(F)cc3)CC2)c1 | -8.95
40 | CC(=O)c1c(C)n(CCc2ccc(Cl)cc2)c2ccc(O)cc12 | 20.8
41 | O=C(C1CC(=O)N(c2ccccc2)C1)N1CCN(c2ccccc2F)CC1 (stereo not shown) | -13.4
42 | CC1(C)CC(=O)c2cc(C(=O)N3CCCC(C)(C)C3)c(=O)n(-c3ccccc3)c2C1 | 11.5
43 | COCCC(=O)N1CCCC(C(=O)c2ccc3c4c(cccc24)CC3)C1 (stereo not shown) | -17.8
44 | O=C(COc1ccc2c3c(c(=O)oc2c1)CCC3)NC1CCCCC1 | 4.83

Row | SMILES | hERG current change (%, negative = inhibition) at 10uM [%]
45 | C=CCNC(=O)/C(=C\c1ccc(OC)cc1)NC(=O)c1ccc([N+](=O)[O-])cc1 | -77.1
46 | Fc1ccccc1N1CCN(C2CCN(Cc3c[nH]c4ccccc34)CC2)CC1 | -54.5
47 | CCOC(=O)c1cnc(SCC(=O)Nc2ccc(NC(C)=O)c(OC)c2)nc1N | 2.44
48 | CCOc1ccc(Br)cc1C(=O)N/N=C/c1cccnc1 | 1.64
49 | C/C(=N\NC(=O)c1cc(O)cc(O)c1)c1ccc(NC(=O)Cc2ccccc2)cc1 | 14.2
50 | Cc1ccc(NC(=O)CNCc2ccccn2)cc1S(=O)(=O)N(C)C | 20.9
51 | CN1CCN(c2nc(Nc3cccc(C(F)(F)F)c3)nc(N3CCOCC3)n2)CC1 | -60
52 | Cc1cc(C)cc(N(CC(=O)Nc2ccc(C)cc2Cl)S(=O)(=O)c2c(C)[nH]c(=O)[nH]c2=O)c1 | -7.63
53 | CCn1cc(C(=O)N2CC(C)CC(C)C2)c(=O)c2cc(S(=O)(=O)N3CCCC3)ccc21 (stereo not shown) | 6.81
54 | O=C(COc1ccc(S(=O)(=O)NC2CCCCC2)cc1)NC1CCCC1 | -8.19
55 | CN(C)C=O.O=C(COC(=O)c1ccc(S(=O)(=O)N2CCCC2)cc1)Nc1cccnc1Cl | 7.25
56 | CCOC(=O)N1CCC(N2Cc3cccc(C(=O)N4CCN(C5CCCCC5)CC4)c3C2=O)CC1 | -62.4
57 | O=C(O)C(=O)O.c1cncc(CNCCc2ccc3c(c2)OCO3)c1 | 8.84
58 | Cc1oc2c(O)c(O)ccc2c(=O)c1-c1ccc(Cl)cc1 | -11.3
59 | Cc1cccc(OCc2n(CC(=O)OC3CC(C)CCC3C(C)C)c3ccccc3[n+]2C)c1.[Cl-] (stereo not shown) | -75
60 | N/C(=N\OC(=O)c1ccc([N+](=O)[O-])cc1)c1cccnc1 | -10.7
61 | CCCc1nn(C)c(C(=O)Nc2ccc3ccccc3c2)c1Cl | 8.62
62 | O=C(Cn1nnc(-c2ccccc2NC(=O)c2ccccc2)n1)Nc1ccc2c(c1)OCCO2 | 1.49
63 | N#Cc1ccccc1Oc1ccc(S(=O)(=O)N2CCCCC2)cn1 | -79.6
64 | O=C(COC(=O)CNC(=O)c1ccco1)Nc1ncc(Cl)cc1Cl | 7.02
65 | Clc1ccccc1OCCN1CCCCC1 | -16.2
66 | CCOc1ccc(CCN2CN(CC)CNC2=S)cc1OCC | -0.457

Row | SMILES | hERG current change (%, negative = inhibition) at 10uM [%]
67 | CCOC(=O)C1(Cc2cccc(OC)c2)CCN(C2CCOCC2)CC1 | -68.7
68 | CCN(C(=O)COc1ncnc2sccc12)c1ccccc1 | 63.8
69 | CC(Oc1ccccc1)c1nnc(N)s1 (stereo not shown) | -1.12
70 | COc1ccc(OC)c(-n2c(=S)[nH]c3cc(C(=O)N4CCC(C(N)=O)CC4)ccc3c2=O)c1 | -2.14
71 | CCOc1ccc(OCCOC(=O)C2CCN(S(=O)(=O)c3ccc(C)c(C)c3)CC2)cc1 | -22.4
72 | CN(C)c1ccc(/C=N/NC(=O)CCC(=O)NCc2ccccc2)cc1 | 11.3
73 | O=C(NC1CC2CCCC(C1)N2S(=O)(=O)c1ccccc1)c1ccccc1 (stereo not shown) | -44
74 | Cc1ccccc1Nc1nc(-c2sc(NC(=O)c3ccco3)nc2C)cs1 | 23.6
75 | CCOc1ccccc1C1CC(=O)Nc2cc(OC)c(OC)cc21 (stereo not shown) | 13.2
76 | COc1ccc([N+](=O)[O-])cc1NC(=O)C1(c2ccc(OC)c(OC)c2)CCOCC1 | -14.4
77 | COCCNC(=O)/C(C#N)=C/c1ccc(O)cc1 | 10.6
78 | c1ccc(CSc2nc3ccccc3[nH]2)cc1 | 17.6
79 | O=C(NCC(c1ccco1)N1CCc2ccccc21)c1ccccc1F (stereo not shown) | -19.8
80 | COc1ccc(OCC(=O)Nc2nnc(C)s2)cc1 | 9.71
81 | COc1cccc(OC)c1C(=O)Nc1ccc(Cc2ccncc2)cc1 | 8.86
82 | O=C(CSc1n[nH]c(=O)[nH]c1=O)c1ccc(Cl)cc1Cl | 16.1
83 | CC(=O)NC(NC(=S)Nc1ccc(N=Nc2ccccc2)cc1)C(Cl)(Cl)Cl (stereo not shown) | 19.6
84 | NS(=O)(=O)c1ccc(CCNC(=O)c2ccc(OCC3CCCO3)cc2)cc1 (stereo not shown) | 19.9
85 | COCCNC(=O)c1ccc2c(=O)n(Cc3ccco3)c(SCC(=O)NC3CCCCC3)nc2c1 | -47.1

From publication PMC4336329 (PLoS ONE, 2015)
